# Assay results taken from ChEMBL document CHEMBL2218924, “A broad activity screen in support of a chemogenomic map for kinase signalling research and drug discovery” (Biochem J, 2013).
# Columns and labels:
# [1] = molecular target: Tyrosine-protein kinase Yes (Homo sapiens) (UniProt P07947); details: at 1 µM
# [2] = molecular target: Tyrosine-protein kinase Yes (Homo sapiens) (UniProt P07947); details: at 10 µM
# [3] = molecular target: T1, Tyrosine-protein kinase ZAP-70 (Homo sapiens) (UniProt P43403); details: at 1 µM
# T1 sequence (whole entry): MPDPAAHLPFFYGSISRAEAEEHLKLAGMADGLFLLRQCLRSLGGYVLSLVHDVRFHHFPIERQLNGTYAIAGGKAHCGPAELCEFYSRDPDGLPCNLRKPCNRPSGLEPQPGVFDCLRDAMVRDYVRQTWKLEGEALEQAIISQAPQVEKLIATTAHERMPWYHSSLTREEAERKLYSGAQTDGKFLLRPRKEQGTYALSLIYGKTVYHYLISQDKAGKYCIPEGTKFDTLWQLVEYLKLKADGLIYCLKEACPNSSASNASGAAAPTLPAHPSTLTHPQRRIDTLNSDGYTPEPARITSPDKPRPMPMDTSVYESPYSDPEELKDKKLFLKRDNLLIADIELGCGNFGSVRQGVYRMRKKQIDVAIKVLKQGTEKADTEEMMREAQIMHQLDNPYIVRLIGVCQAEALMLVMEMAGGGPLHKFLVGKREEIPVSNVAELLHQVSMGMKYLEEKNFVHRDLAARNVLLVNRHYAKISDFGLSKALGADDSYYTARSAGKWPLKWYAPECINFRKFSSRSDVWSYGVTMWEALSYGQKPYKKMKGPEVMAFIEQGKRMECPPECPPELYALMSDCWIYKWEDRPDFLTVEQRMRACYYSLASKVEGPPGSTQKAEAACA
# [4] = molecular target: T1, Tyrosine-protein kinase ZAP-70 (Homo sapiens); details: at 10 µM
# [5] = molecular target: Death-associated protein kinase 3 (Homo sapiens) (UniProt O43293); details: at 10 µM
# [6] = molecular target: RAF proto-oncogene serine/threonine-protein kinase (Homo sapiens) (UniProt P04049); details: at 1 µM
# [7] = molecular target: RAF proto-oncogene serine/threonine-protein kinase (Homo sapiens) (UniProt P04049); details: at 10 µM
# [8] = molecular target: Mast/stem cell growth factor receptor Kit (Homo sapiens) (UniProt P10721); details: at 10 µM
# [9] = molecular target: Mast/stem cell growth factor receptor Kit (Homo sapiens) (UniProt P10721); details: at 1 µM
# [10] = molecular target: Death-associated protein kinase 3 (Homo sapiens) (UniProt O43293); details: at 1 µM
# Death-associated protein kinase 3 (Homo sapiens), sequence (O43293 whole entry, looked up): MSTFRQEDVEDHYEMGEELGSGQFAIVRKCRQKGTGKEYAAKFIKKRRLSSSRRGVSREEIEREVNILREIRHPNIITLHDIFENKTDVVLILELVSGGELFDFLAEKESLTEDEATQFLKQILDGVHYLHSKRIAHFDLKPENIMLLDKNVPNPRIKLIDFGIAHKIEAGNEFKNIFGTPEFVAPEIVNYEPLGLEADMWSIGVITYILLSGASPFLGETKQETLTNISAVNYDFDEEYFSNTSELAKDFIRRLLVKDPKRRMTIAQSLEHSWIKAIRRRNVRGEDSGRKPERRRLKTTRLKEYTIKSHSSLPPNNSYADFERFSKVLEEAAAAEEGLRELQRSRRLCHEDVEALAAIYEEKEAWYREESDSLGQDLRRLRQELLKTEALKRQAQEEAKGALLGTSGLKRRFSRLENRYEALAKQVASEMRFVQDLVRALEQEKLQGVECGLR
# Mast/stem cell growth factor receptor Kit (Homo sapiens), sequence (P10721 whole entry): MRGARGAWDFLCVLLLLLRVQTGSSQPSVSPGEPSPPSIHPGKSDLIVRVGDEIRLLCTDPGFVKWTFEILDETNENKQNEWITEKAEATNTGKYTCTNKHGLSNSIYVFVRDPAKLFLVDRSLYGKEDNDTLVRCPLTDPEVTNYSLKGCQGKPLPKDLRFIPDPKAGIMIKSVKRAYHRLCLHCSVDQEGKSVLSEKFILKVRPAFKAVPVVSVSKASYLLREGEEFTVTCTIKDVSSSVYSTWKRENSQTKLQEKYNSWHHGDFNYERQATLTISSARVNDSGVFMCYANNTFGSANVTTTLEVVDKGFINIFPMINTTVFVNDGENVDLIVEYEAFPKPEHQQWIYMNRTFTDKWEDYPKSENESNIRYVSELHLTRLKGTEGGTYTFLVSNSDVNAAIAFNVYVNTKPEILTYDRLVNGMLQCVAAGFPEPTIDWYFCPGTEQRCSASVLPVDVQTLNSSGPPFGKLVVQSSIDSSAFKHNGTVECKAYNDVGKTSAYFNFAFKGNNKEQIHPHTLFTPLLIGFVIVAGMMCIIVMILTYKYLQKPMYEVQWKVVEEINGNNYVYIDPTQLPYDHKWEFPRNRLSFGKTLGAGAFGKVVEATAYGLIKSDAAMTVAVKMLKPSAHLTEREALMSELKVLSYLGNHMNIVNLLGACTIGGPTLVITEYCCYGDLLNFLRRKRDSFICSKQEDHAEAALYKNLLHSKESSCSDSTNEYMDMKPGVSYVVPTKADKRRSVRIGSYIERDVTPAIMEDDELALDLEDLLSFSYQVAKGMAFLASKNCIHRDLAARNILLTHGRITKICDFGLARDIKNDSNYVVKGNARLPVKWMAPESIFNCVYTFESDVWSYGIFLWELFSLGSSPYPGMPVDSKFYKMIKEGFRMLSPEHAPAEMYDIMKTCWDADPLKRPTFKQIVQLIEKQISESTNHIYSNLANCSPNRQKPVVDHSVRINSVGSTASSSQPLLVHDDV
# Tyrosine-protein kinase Yes (Homo sapiens), sequence (P07947 2-543 limits assumed): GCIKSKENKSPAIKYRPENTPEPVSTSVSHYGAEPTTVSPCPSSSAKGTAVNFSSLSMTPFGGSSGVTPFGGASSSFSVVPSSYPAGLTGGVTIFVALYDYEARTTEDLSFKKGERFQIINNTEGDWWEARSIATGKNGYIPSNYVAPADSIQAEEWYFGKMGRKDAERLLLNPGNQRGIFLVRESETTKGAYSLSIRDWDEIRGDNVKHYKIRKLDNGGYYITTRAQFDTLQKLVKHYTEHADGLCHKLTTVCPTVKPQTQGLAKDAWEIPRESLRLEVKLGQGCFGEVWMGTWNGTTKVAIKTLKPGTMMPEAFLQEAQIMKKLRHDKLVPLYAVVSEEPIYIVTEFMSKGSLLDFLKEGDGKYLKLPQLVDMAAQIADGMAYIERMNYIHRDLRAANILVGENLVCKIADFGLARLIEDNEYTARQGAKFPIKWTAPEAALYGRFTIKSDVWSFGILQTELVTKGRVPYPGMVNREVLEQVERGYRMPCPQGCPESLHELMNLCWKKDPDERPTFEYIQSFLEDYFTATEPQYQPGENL
# RAF proto-oncogene serine/threonine-protein kinase (Homo sapiens), sequence (P04049 whole entry): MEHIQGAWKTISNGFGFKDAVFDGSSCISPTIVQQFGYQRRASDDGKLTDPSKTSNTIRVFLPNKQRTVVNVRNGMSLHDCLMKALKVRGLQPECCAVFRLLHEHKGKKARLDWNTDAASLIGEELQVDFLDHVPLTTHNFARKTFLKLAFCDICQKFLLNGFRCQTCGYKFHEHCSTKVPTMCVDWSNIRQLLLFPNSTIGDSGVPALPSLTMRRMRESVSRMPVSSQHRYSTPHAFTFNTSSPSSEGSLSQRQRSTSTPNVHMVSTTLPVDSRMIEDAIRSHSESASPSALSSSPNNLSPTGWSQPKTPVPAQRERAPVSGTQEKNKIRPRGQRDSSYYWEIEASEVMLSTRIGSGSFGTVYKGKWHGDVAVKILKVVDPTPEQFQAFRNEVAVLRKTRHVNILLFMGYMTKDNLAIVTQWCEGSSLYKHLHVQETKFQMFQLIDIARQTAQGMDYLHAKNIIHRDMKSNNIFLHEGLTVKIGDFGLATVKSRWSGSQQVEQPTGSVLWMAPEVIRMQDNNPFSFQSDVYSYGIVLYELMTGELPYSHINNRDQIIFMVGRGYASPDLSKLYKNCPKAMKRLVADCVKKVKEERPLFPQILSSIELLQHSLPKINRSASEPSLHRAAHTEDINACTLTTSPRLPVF
smiles,measurement,setting,value
CCn1cnc2c(Nc3cccc(Cl)c3)nc(N[C@@H]3CCCC[C@@H]3N)nc21,residual activity,[1],7%
same,residual activity,[2],1%
same,residual activity,[3],93%
same,residual activity,[4],95%
same,residual activity,[5],55%
same,residual activity,[6],68%
same,residual activity,[7],23%
same,residual activity,[8],86%
CCc1nc(-c2ccc(OC)cc2)[nH]c1-c1ccncc1,residual activity,[1],123%
same,residual activity,[2],101%
same,residual activity,[3],119%
same,residual activity,[4],121%
same,residual activity,[9],127%
same,residual activity,[8],104%
C[C@@H](N)[C@H]1CC[C@H](C(=O)Nc2ccncc2)CC1,residual activity,[4],122%
N/C(=N\[N+](=O)[O-])N/N=C\c1ccc(-c2cccc([N+](=O)[O-])c2)o1,residual activity,[2],100%
same,residual activity,[3],99%
same,residual activity,[4],100%
same,residual activity,[6],88%
same,residual activity,[7],80%
CC(C)[C@H](CO)Nc1nc(Nc2cccc(Cl)c2)c2ncn(C(C)C)c2n1,residual activity,[1],4%
same,residual activity,[2],0%
same,residual activity,[10],96%
same,residual activity,[6],73%
same,residual activity,[7],43%
same,residual activity,[9],117%
same,residual activity,[8],98%
Oc1n[nH]c2nnc(-c3c(-c4ccccc4)nn4ccccc34)cc12,residual activity,[4],99%
Nc1ncnc2[nH]nc(Nc3ccc(F)cc3)c12,residual activity,[4],98%
COc1ccc2c(c[n+](C)c3c4cc5c(cc4ccc23)OCO5)c1OC,residual activity,[2],84%
same,residual activity,[3],119%
same,residual activity,[4],95%
same,residual activity,[10],94%
same,residual activity,[9],123%
same,residual activity,[8],95%
N#C/C(=C\c1ccc(O)c(O)c1)C(=O)NCc1ccccc1,residual activity,[4],129%
Cn1sc(=O)n(Cc2ccccc2)c1=O,residual activity,[4],96%
O=C1NC(=O)c2c1c1c3ccccc3[nH]c1c1[nH]c3cc(Br)ccc3c21,residual activity,[4],90%
NC(=O)c1ccc(-c2nc(-c3ccc4c(c3)OCCO4)c(-c3ccccn3)[nH]2)cc1,residual activity,[4],86%
COc1cc(OC)c(/C=C2\C(=O)Nc3ccccc32)c(OC)c1,residual activity,[2],78%
same,residual activity,[3],90%
same,residual activity,[4],82%
same,residual activity,[5],96%
same,residual activity,[6],67%
same,residual activity,[7],67%
same,residual activity,[9],98%
same,residual activity,[8],105%
O=[N+]([O-])c1ccc(-c2nc(-c3ccc(F)cc3)c(-c3ccncc3)[nH]2)cc1,residual activity,[4],122%
Cc1nc2cc3nc(-c4cccs4)cnc3cc2n1C,residual activity,[4],115%
COc1ccc2c(c1)/C(=C/c1cnc[nH]1)C(=O)N2,residual activity,[1],96%
same,residual activity,[2],19%
same,residual activity,[6],75%
same,residual activity,[7],74%
C[S+]([O-])c1ccc(-c2nc(-c3ccc(F)cc3)c(-c3ccncc3)[nH]2)cc1 (configuration not stated),residual activity,[2],45%
same,residual activity,[3],124%
same,residual activity,[4],130%
same,residual activity,[10],98%
same,residual activity,[5],100%
same,residual activity,[6],17%
same,residual activity,[7],3%
same,residual activity,[9],119%
same,residual activity,[8],102%
O=c1[nH]c2ccccc2n1C1CCN(Cc2ccc(-c3nc4cc5[nH]cnc5cc4nc3-c3ccccc3)cc2)CC1,residual activity,[1],99%
same,residual activity,[2],73%
same,residual activity,[3],123%
same,residual activity,[4],98%
same,residual activity,[10],100%
same,residual activity,[5],95%
same,residual activity,[6],94%
same,residual activity,[7],109%
same,residual activity,[9],121%
same,residual activity,[8],87%
O=C1Nc2ccc3ncsc3c2/C1=C/c1c[nH]cn1,residual activity,[1],52%
same,residual activity,[2],9%
same,residual activity,[3],102%
same,residual activity,[4],101%
same,residual activity,[10],68%
same,residual activity,[5],50%
same,residual activity,[6],48%
same,residual activity,[7],35%
same,residual activity,[9],25%
same,residual activity,[8],4%
Ic1cccc(CSc2nnc(-c3ccncc3)o2)c1,residual activity,[4],102%
O=C1c2ccccc2-c2nc3nnnn3nc21,residual activity,[3],111%
same,residual activity,[4],120%
same,residual activity,[5],114%
same,residual activity,[7],101%
Cn1nc2c3c(cccc31)C(=O)c1ccccc1-2,residual activity,[4],85%
O=C1NC(=O)c2c1c1c3ccccc3n3c1c1c2c2ccccc2n1C1CCC3O1,residual activity,[3],132%
same,residual activity,[4],125%
same,residual activity,[10],80%
same,residual activity,[5],78%
same,residual activity,[6],77%
same,residual activity,[7],98%
Cn1cc(/C=C2\C(=O)Nc3ccc(S(N)(=O)=O)cc32)c2ccccc21,residual activity,[4],125%
CC(C)[C@H](CO)Nc1nc(Nc2cc(N)cc(Cl)c2)c2ncn(C(C)C)c2n1,residual activity,[4],98%
c1cc(-c2cnn3cc(-c4ccc(OCCN5CCCCC5)cc4)cnc23)ccn1,residual activity,[1],7%
same,residual activity,[2],0%
same,residual activity,[4],101%
same,residual activity,[6],82%
same,residual activity,[7],47%
same,residual activity,[9],5%
same,residual activity,[8],2%
COc1cc2ncnc(Nc3cccc(Cl)c3)c2cc1OC,residual activity,[4],125%
O=Nc1c(-c2c(O)[nH]c3ccccc23)[nH]c2ccccc12,residual activity,[4],91%
NC(=O)c1ccc2[nH]c(-c3ccc(Oc4ccc(Cl)cc4)cc3)nc2c1,residual activity,[4],96%
COc1cc2ncnc(Nc3ccc(OCc4ccccc4)cc3)c2cc1OC,residual activity,[1],64%
same,residual activity,[2],39%
same,residual activity,[3],112%
same,residual activity,[4],107%
same,residual activity,[10],86%
same,residual activity,[5],104%
same,residual activity,[6],86%
same,residual activity,[7],96%
same,residual activity,[9],98%
same,residual activity,[8],29%
O=C(O)/C=C/c1cc(Br)c(Br)c(Br)c1Br,residual activity,[4],82%
Cc1nc(-c2ccccc2)c(-c2ccncc2)o1,residual activity,[4],135%
COC(=O)[C@@]1(O)C[C@H]2O[C@]1(C)n1c3ccccc3c3c4c(c5c6ccccc6n2c5c31)C(=O)NC4,residual activity,[1],11%
same,residual activity,[2],1%
same,residual activity,[3],16%
same,residual activity,[4],2%
same,residual activity,[10],12%
same,residual activity,[5],2%
same,residual activity,[6],78%
same,residual activity,[7],69%
same,residual activity,[9],76%
same,residual activity,[8],20%
O=[N+]([O-])/C=C/c1ccc2c(c1)OCO2,residual activity,[1],118%
same,residual activity,[2],98%
same,residual activity,[3],111%
same,residual activity,[4],127%
same,residual activity,[10],96%
same,residual activity,[5],128%
same,residual activity,[6],87%
same,residual activity,[7],101%
same,residual activity,[9],113%
same,residual activity,[8],99%
CC(C)(C)c1cc(C=C(C#N)C#N)cc(Br)c1O,residual activity,[6],99%
same,residual activity,[9],113%
same,residual activity,[8],102%
CN[C@@H]1C[C@H]2O[C@@](C)([C@@H]1OC)n1c3ccccc3c3c4c(c5c6ccccc6n2c5c31)C(=O)NC4,residual activity,[6],109%
